Inconclusive results are not listed. Unmarked numbers belong to inactive results. Active and inactive are the calls of the source. The call rests on the fitted dose curve; in most records, active means well fitted inhibition curve with a large enough effect; inconclusive means small, poorly fitted or top-dose-only effect; inactive means flat fitted curve, though single readings scatter.
Columns and labels:
Test in all cases: Cytotoxic Profiling of Annotated Libraries Using Quantitative High-Throughput Screening (AID 1296008); further: nearly all actives have a fitted effect of over 60% in size
Settings in all cases: Five cell lines viability, CellTiter-Glo ATP luminescence, 48-72 h; max response: hits give low values
CRL-7250 = system: CRL-7250
How it was run: (§1)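 Cytotoxicity was measured as CellTiter-Glo ATP luminescence, read after 10 min at room temperature. Compound treatment of the cells lasted 48 or 72 hr at 37 degrees Celsius in a qHTS format.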

HEK293 = system: HEK293
How it was run: as §1

HaCat = system: HaCat
How it was run: as §1

KB-3-1 = system: KB-3-1
How it was run: as §1

NIH3T3 = system: NIH3T3
How it was run: as §1
On the % scale 0 is the no-effect control and ±100 the full control effect; potency means the concentration at half of the fitted maximal effect.

Row | SMILES | max response (CRL-7250) [%] | max response (HEK293) [%] | outcome (HaCat) | outcome (KB-3-1) | max response (NIH3T3) [%] | outcome (CRL-7250) | max response (HaCat) [%] | max response (KB-3-1) [%] | outcome (NIH3T3) | Potency (HEK293)
1 | O=C(/C=C/c1ccc(O)cc1)OC[C@@]1(O)C=C[C@@H]2C(C(=O)O)=CO[C@@H](O[C@@H]3O[C@H](CO)[C@@H](O)[C@H](O)[C@H]3O)[C@@H]21 | -3.16 | -5.68 | inactive | inactive | 2.82 | – | – | – | – | –
2 | O=C(Cc1ccc(Cl)cc1)Nc1cnccc1C(=O)O | – | 4.18 | – | – | – | inactive | -20.9 | 1.29 | inactive | –
3 | CC1=CC2=C(C)C(=O)[C@](C)(O)[C@H](O)C2=CO1 | -8.59 | 3.6 | inactive | – | -3.34 | – | – | 6.84 | – | –
4 | COC(=O)C(CC1(OC(=O)C(C)C)c2ccccc2N2C(=O)C(C)(C)N(O)C21)n1cnc2ccccc2c1=O (stereo not given) | -11.1 | -9.23 | inactive | – | -14.6 | – | – | 5.72 | – | –
5 | COC(=O)C1=CO[C@@H](O[C@@H]2O[C@H](CO)[C@@H](O)[C@H](O)[C@H]2O)[C@@H]2[C@@H](C(=O)O)CC[C@H]12 | -20 | -0.168 | inactive | – | 0.607 | – | – | 3.46 | – | –
6 | CC(=O)OC1C(C)C2C(OC3OC(CO)C(O)C(O)C3O)OC=C(C(=O)O)C2C1OC(=O)c1ccccc1 (stereo not given) | – | 1.6 | – | inactive | – | inactive | -7.28 | – | inactive | –
7 | CC1(C(=O)O)CCCC2(C)C3CCC4CC3(CCC12)CC4C(=O)O (stereo not given) | – | 1.27 | inactive | – | – | inactive | – | 6.21 | inactive | –
8 | CCCC/C=C\CCCCCc1cc(=O)c2ccccc2n1C | -5.2 | -7.72 | inactive | inactive | – | – | – | – | inactive | –
9 | C[C@@H]1C[C@H]2OC(=O)[C@@]3(C)CCC[C@](C)(C23)[C@@]1(O)CCC1=CC(=O)OC1O (stereo not given in full) | – | -8.41 | – | inactive | – | inactive | 3.15 | – | inactive | –
10 | CC(C)(O)C1CC=C(C(=O)OC[C@H]2O[C@@H](OC(=O)C3=CCC(C(C)(C)O)CC3)[C@H](O)[C@@H](O)[C@@H]2O)CC1 (stereo not given in full) | 3.51 | 1.77 | inactive | – | – | – | – | 9.42 | inactive | –
11 | CC(C)=C1CC2[C@](C)(CC[C@@H](OC(=O)C3(C)OC3C)[C@@]2(C)O)CC1=O (stereo not given in full) | – | 4.03 | inactive | – | -3.35 | inactive | – | 6.8 | – | –
12 | Fc1cccc(CN(C2=NCCN2)c2c(Cl)cccc2Cl)c1 | -5.57 | -13.5 | – | – | – | – | 0.445 | 5.56 | inactive | –
13 | Cc1ncc(NC(=O)c2ccc(CN3CCN(C)CC3)c(C(F)(F)F)c2)cc1Nc1nccc(-c2cccnc2)n1 | -2.29 | – | inactive | – | 1.55 | – | – | 8.35 | – | 16.4 µM (active)
14 | CC(=O)C1CCC(=O)N1Cc1ccccc1 (stereo not given) | – | -9.27 | inactive | – | 3.14 | inactive | – | -4.66 | – | –
15 | C=C1CC23CC1CCC2C12OC(=O)C(C)(C(O)CC1O)C2C3C(=O)O (stereo not given) | -0.83 | -15.6 | inactive | – | -6.25 | – | – | 1.34 | – | –
16 | COc1ccc(CCc2nc3cc(-c4c(C)noc4C)ccc3n2C[C@H](C)N2CCOCC2)cc1Cl | -8.27 | – | inactive | – | – | – | – | -12.6 | inactive | 18.4 µM (active)
17 | CCCCNc1nc(N)c2[nH]c(=O)n(Cc3ccc(OCCN(C)C)nc3)c2n1 | -6.94 | -20.1 | inactive | inactive | – | – | – | – | inactive; activator | –
18 | C=CCC/C=C/C#CCCCCCCCC[C@H]1C(=O)O[C@H](C)[C@@H]1O | 0.985 | -11.8 | inactive | – | 0.0642 | – | – | -1.24 | – | –
19 | COc1cc(C)c(C(=O)OC2C(C)OC(OC3CCC(C)C4C3C=C(C)C3/C(C)=C\CC/C(C)=C/C5(C)C=C(C(=O)O)C(C)CC56OC(=O)/C(=C(\O)C34C)C6=O)C(O)C2O)c(OC)c1 (stereo not given) | – | -1.11 | inactive | – | – | inactive | – | -3.91 | inactive | –
20 | CC(C)=CCC[C@](C)(O[C@@H]1O[C@H](CO[C@@H]2OC[C@H](O)[C@H](O)[C@H]2O)[C@@H](O)[C@H](O)[C@H]1O)[C@H]1CC[C@]2(C)[C@@H]1[C@H](O)C[C@@H]1[C@@]3(C)CC[C@H](O[C@@H]4O[C@H](CO)[C@@H](O)[C@H](O)[C@H]4O[C@@H]4O[C@H](CO)[C@@H](O)[C@H](O)[C@H]4O)C(C)(C)[C@@H]3CC[C@]12C | – | 3.96 | inactive | – | – | inactive | – | 1.14 | inactive | –

Row | SMILES | max response (CRL-7250) [%] | max response (HEK293) [%] | outcome (HaCat) | outcome (KB-3-1) | max response (NIH3T3) [%] | outcome (CRL-7250) | max response (HaCat) [%] | max response (KB-3-1) [%] | outcome (NIH3T3) | Potency (HEK293)
21 | COC(=O)c1ccc(OC)cc1O[C@@H]1O[C@H](CO[C@@H]2OC[C@@H](O)[C@H](O)[C@H]2O)[C@@H](O)[C@H](O)[C@H]1O | -0.542 | -1.51 | – | inactive | – | – | -6.53 | – | inactive | –
22 | COc1cccc(OC)c1-c1ccc(C[C@H](NC(=O)c2c(Cl)cccc2Cl)C(=O)O)cc1 | 1.89 | -9.99 | inactive | inactive | – | – | – | – | inactive | –
23 | CC(C)=CC1C[C@](C)(O)[C@@H]2[C@H]3CCC4[C@@]5(C)CC[C@H](O[C@@H]6OC[C@H](O)[C@H](O[C@@H]7O[C@H](CO[C@@H]8O[C@H](CO)[C@@H](O)[C@H](O)[C@H]8O)[C@@H](O)[C@H](O)[C@H]7O)[C@H]6O[C@@H]6O[C@@H](C)[C@H](O)[C@@H](O)[C@H]6O)C(C)(C)[C@@H]5CC[C@@]4(C)[C@@]34CO[C@@]2(C4)O1 (stereo not given in full) | -1.09 | -3.55 | – | inactive | – | – | 4.88 | – | inactive | –
24 | C[C@@H]1O[C@@H](O[C@@H]2\C=C/C=C\C=C/C=C\C[C@H](C)OC(=O)/C=C\[C@H]3O[C@@H]3C[C@H](O)C[C@]3(O)C[C@@H](O)[C@@H](C(=O)O)[C@H](C2)O3)[C@H](O)[C@H](N)[C@@H]1O | 3.44 | 3.56 | inactive | inactive | 3.56 | – | – | – | – | –
25 | C=C1C(OC(C)=O)[C@@]23CCC4[C@](C)(C(=O)O)CCC[C@@]4(C)[C@]2(O)CC[C@H]1C3 (stereo not given in full) | 1.93 | -3.51 | inactive | – | – | – | – | 0.958 | inactive | –
26 | C[C@H](O)C(O)(C(=O)OCc1ccccc1NC(=O)CCC(N)C(=O)O)[C@H](C)O (stereo not given in full) | -7.85 | -11.8 | inactive | inactive | – | – | – | – | inactive | –
27 | Cc1occc(=O)c1O[C@@H]1O[C@H](CO)[C@@H](O)[C@H](O)[C@H]1O | -1.36 | 2.23 | inactive | inactive | – | – | – | – | inactive | –
28 | CC1=C(C)C(=O)OC(C(C)C2C(O)CC3C4C5OC5C5(O)CC(OC6OC(CO)C(OC7OC(C)C(O)C(O)C7O)C(O)C6O)CC(O)C5(C)C4CCC32C)C1 (stereo not given) | -10 | -3.17 | inactive | – | 0.724 | – | – | 2.34 | – | –
29 | CC(=O)/C=C/C1C(C)CC(O[C@@H]2O[C@H](CO)[C@@H](O)[C@H](O)[C@H]2O)CC1(C)C (stereo not given in full) | – | 3.69 | inactive | inactive | – | inactive | – | – | inactive | –
30 | CC12CC(c3ccoc3)OC(=O)C1CCC1(C)C2CCC(O)C1(C)O (stereo not given) | – | 0.137 | inactive | – | – | inactive | – | 6.59 | inactive | –
31 | C[C@@H]1O[C@@H](OC2C(CO)OC(OCC3OC(OC(=O)[C@]45CCC(C)(C)CC4C4=CCC6[C@@]7(C)CC[C@@H](O)[C@](C)(C(=O)O)C7CC[C@@]6(C)[C@]4(C)CC5)C(O)C(O)C3O)C(O)C2O)[C@H](O)[C@H](O)[C@H]1O (stereo not given in full) | – | 2.84 | inactive | – | -0.476 | inactive | – | -3.25 | – | –
32 | C/C(=C\CCC1(C)C2CC3C(C2)C31C)C(=O)O (stereo not given) | – | -2.35 | inactive | inactive | – | inactive | – | – | inactive | –
33 | Cc1ccccc1-c1cc(N2CCN(C)CC2)ncc1N(C)C(=O)C(C)(C)c1cc(C(F)(F)F)cc(C(F)(F)F)c1 | 1.9 | -6.53 | – | – | – | – | -0.694 | -5.47 | inactive | –
34 | O=C(O)C1(c2ccc(-c3ccc(Cl)c(Cl)c3)c(F)c2)CC1 | 2.78 | -11.7 | inactive | – | – | – | – | -5.77 | inactive | –
35 | C=C1C[C@]23C[C@H]1CC[C@H]2[C@]1(C)CC[C@H](O)[C@@](C)(C(=O)O)[C@H]1[C@@H]3C(=O)O | -9.09 | 0.167 | inactive | – | 2.39 | – | – | -2.4 | – | –
36 | O=C(C[C@@H]1C(C(=O)O)=CO[C@@H](O[C@@H]2O[C@H](CO)[C@@H](O)[C@H](O)[C@H]2O)/C1=C\CO)OCCc1ccc(O)c(O)c1 | -2.34 | 2.23 | inactive | – | – | – | – | 9.2 | inactive | –
37 | CC1CCC2C(C)(C)C(O)C(O)CC2(C)C12Cc1c(O)cc(CO)c(C=O)c1O2 (stereo not given) | 1.89 | -2.44 | inactive | – | 0.788 | – | – | 2.63 | – | –
38 | C=C1C2CCC3CC2(CC(O)C2(O)C1CC(OC1OC(CO)C(O)C(O)C1O)C2(C)C)CC3(C)O (stereo not given) | -0.056 | 4.37 | – | – | – | – | -5.66 | -0.357 | inactive | –
39 | COc1cc(CO)cc(OC)c1O[C@@H]1O[C@H](CO)[C@@H](O)[C@H](O)[C@H]1O | -11.4 | -2.97 | inactive | – | – | – | – | 4.69 | inactive | –

Source: PubChem BioAssay (NCATS)
